# pAkt inh: Akt phosphorylation inhibition; 360,000 tested, 0.32% active; Neuro2A IGF-stimulated pAkt S473 HTRF, 20 min; hits give low values; activity change, % for hits at 50 µM; AID 651550; in the data active = activity change below about -80%; inconclusive = mostly about -51% to -80%; also: % is scaled to controls: 0 for no effect and ±100 for the full control effect
#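 Neuro2A cells (4,500/well, DMEM with 0.5% FBS) were treated with compound at a single 50 µM final concentration, stimulated with 6 nM IGF for 20 min at 37 °C, and lysed. Phospho-Akt Ser473 was read by HTRF as 665/615 ratio ×10^4.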
# TSHR antag: blocks TSH signaling through the human TSH receptor | 330,000 tested, 0.2% active | activity change, negative = inhibition, % at 11.5 µM | TSHR-expressing cells, TSH-stimulated cAMP HTRF, 2 h; hits give low values | AID 504810 | P16473;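 active = activity change below a set negative limit, meaning inhibition stronger than a set level, cut at about -70% in these data; inconclusive = activity change between two set negative limits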; also: % is scaled to controls: 0 for no effect and ±100 for the full control effect
#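 Inhibition of cAMP made by TSHR-expressing cells under TSH stimulation (4nM final, EC80; 2 h, 37 deg C) is quantified with a one-step lysis HTRF kit, anti-cAMP cryptate versus cAMP-d2.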
# GRP78 ERSR act: induces the endoplasmic reticulum stress response in human glioma cells | U87-MG GRP78 promoter luciferase reporter, 16 h | AID 602332 | Potency, µM, without a hit: top-dose activation, usual class: activators | 420,000 tested, 0.02% active; also: potency is read from the fitted curve at half-maximal effect; series mostly up to about 76 µM; % of control where 0% means no effect; nearly all actives have a fitted effect of over 35% in size
#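 Stably transfected U87-MG human glioma cells carrying a GRP78-based luminescent sensor were seeded at 1000 cells/well, pin-dosed with compounds and incubated 16 h. Luciferase reagent was then added, and end-point luminescence was read after 10 min at room temperature.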
# LDHA block: inhibitors of human lactate dehydrogenase A | purified LDHA, NADH/diaphorase-resazurin fluorescence; hits give low values | activity change, % (values are at about 110 or 230 µM) | 480,000 tested, 0.15% active | AID 1347041; in the data active = activity change below about -30%; inconclusive = mostly about -25% to -30%;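 also: plate controls were DMSO wells for no effect and wells without enzyme for full effect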
#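 LDH5 2 nM; NADH 0.06 mM, pyruvate 0.2 mM; 200 mM Tris pH 7.4, EDTA, Tween-20; 5 min RT. Detection: diaphorase 0.133 mg/mL + resazurin 37 µM, fluorescence ex540/em590 at 0 and 20 min; normalized to enzyme-free and DMSO wells.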
# RGS4 inhibitor: human RGS4 inhibition; Potency, µM (doses to about 114 µM), inactives show at the highest dose activity change, negative = inhibition, actives largely listed as inhibitors; P49798; 390,000 tested, 0.039% active; Transcreener GDP fluorescence polarization, RGS4-accelerated GTP hydrolysis; AID 504845; also: potency is read from the fitted curve at half-maximal effect; % is scaled to controls: 0 for no effect and ±100 for the full control effect; nearly all actives have a fitted effect of over 75% in size
# Target sequence (P49798 whole entry, looked up): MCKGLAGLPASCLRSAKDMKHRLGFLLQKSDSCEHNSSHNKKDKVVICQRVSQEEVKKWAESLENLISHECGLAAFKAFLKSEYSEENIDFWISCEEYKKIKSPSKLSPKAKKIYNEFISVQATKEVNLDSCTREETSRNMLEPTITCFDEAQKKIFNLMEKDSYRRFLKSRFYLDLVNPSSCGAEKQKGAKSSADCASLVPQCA
#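 MLSMR compounds (23 nl, pin-transferred) preincubated 10 min at room temperature with a 500nM (2x) first reagent, then RGS4 at 900nM (2x) plus Transcreener GDP mix added; fluorescence polarization (620/688 nm) read before and after 90 min at 30 °C.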
# TCR act: activators of T cell receptors. Potency, µM (titrated, usually from 9.22 µM), inactives show top-dose activation of IL-2 secretion, actives largely listed as activators. AID 504894. 330,000 tested, under 10 active. primary human leukocytes, anti-CD3, IL-2 HTRF, 48 h; also: % of control where 0% means no effect
#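 IL-2 produced over 48 hr by a-CD3 bead-stimulated primary human leukocytes exposed to compounds was detected with a homogeneous time-resolved FRET immunoassay, 665nm acceptor signal after 320nm excitation.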
# * = called active by the depositor; i = inactive; u = inconclusive; x = no result shown; [ ] = dose if it differs, or a comment. A selection: hits, their analogues and other compounds. The true share with any hit is near 0.55%. Unless noted, calls follow the shape of the dose curve; as a rule, active = well fitted curve in the direction sought with a large enough effect; inconclusive = small, poorly fitted or top-dose-only effect, or another doubt; inactive = no such curve, though single readings can be large; an effect the other way counts as inactive or inconclusive.
SMILES,pAkt inh,TSHR antag,GRP78 ERSR act,LDHA block,RGS4 inhibitor,TCR act
CN(C)S(=O)(=O)c1cccc(-c2nn(-c3ccccc3)cc2/C=C2\SC(=S)NC2=O)c1,i,-74*,0%,-12,u,-6%[46.1 µM]
COc1cc(Cl)c(C)cc1NC(=O)CSc1ncc(S(=O)(=O)c2ccc(C(C)(C)C)cc2)c(=O)[nH]1,x,x,-1%,-39*,-50%,x
CN(C)c1nc(=S)nc(NCc2ccccc2)[nH]1,i,-85*,-3%,-1,-12%,2%
CC(C)CCn1nnnc1C(C(C)C)N1CCC(C(N)=O)CC1 (stereo not given),-100%*,-13,-1%,0,-10%,3%[46.1 µM]
CC(=O)N(c1ccc(C)cc1)S(=O)(=O)c1ccc(Cl)cc1,i,7,-1%,-5,2%,-6%
C=CCn1cc(-c2ccc(Cl)cc2)cc(C#N)c1=O,i,-3,-2%,-7,0%,-2%
CCOc1cccc(/C(O)=C2/C(=O)C(=O)N(Cc3cccnc3)C2c2ccco2)c1 (stereo not given),-116%*,-9,3%,14,36%,-36%
S=c1[nH]nc(-c2cccc(Br)c2)o1,-108%*,9,-2%,-12,-24%,-4%
N#Cc1cc(-c2ccc(Cl)cc2)cn(Cc2c(Cl)cccc2Cl)c1=O,-95%*,19,3%,-7,5%,x
Nc1cccc(NS(N)(=O)=O)c1,x,x,x,10,x,x
CC(=O)c1sc(NC(=O)C2(F)C(F)(F)C(F)(F)C(F)(F)C(F)(F)C2(F)F)nc1C,i,-75*,-4%,0,-38%,1%
CC(C)(C)c1cc(/C=C(\C#N)C(N)=S)cc(C(C)(C)C)c1O,x,u,-5%,x,11µM*,x
O=C(O)c1cccc(-n2cccc2/C=N/O)c1,-109%*,-1,-5%,-1,-3%,-7%
O=C(O)COc1ccccc1-c1nc(-c2ccccc2)c(-c2ccccc2)[nH]1,i,-8,-2%,-43*,14%,3%
CCc1ccc(NC(=O)c2nc3ccccc3nc2N2CCN(C)CC2)cc1,x,x,x,1,x,x
CCOC(=O)/C(C#N)=C\c1ccc(OCC(=O)Nc2ccc(C)cc2C)c(OC)c1,u,2,-2%,-7,-7%,2%
CCCCCNC(=O)CCn1c(=O)oc2ccccc21,i,-9,-2%,-19,23%,3%[46.1 µM]
O=S(=O)(c1cc(Br)c(Cl)s1)N1CCCC1,i,-78*,-2%,-3,-3%,2%
COc1ccc(C2C(C#N)=C(N)Oc3n[nH]c(C)c32)c(OCc2ccccc2Cl)c1 (stereo not given),x,x,x,-15,x,x
COc1cc(C2C(C#N)=C(SCc3ccccc3)NC3=C2C(=O)CCC3)cc(OC)c1OC (stereo not given),x,x,x,17,x,x
COc1ccc(S(=O)(=O)NCCc2cn3nc(C)c(C)nc3n2)cc1F,i,-88*,-4%,-20,12%,-16%
CCN(CC)S(=O)(=O)c1ccc(Cl)c(C(=O)NC2CCN(Cc3ccccc3)CC2)c1,i,1,-9%,-4,14%,-5%
Cc1cc(C(C)(C)C)ccc1OCCN(C)C,i,-2,2%,-31*,11%,-2%
CSc1nc(C)c2c(n1)N(c1ccc(O)cc1)CC2,i,16,1%,-4,18%,0%
Cc1ccc2nc(CN3CCN(S(=O)(=O)c4cccc(C(F)(F)F)c4)CC3)cn2c1,x,x,x,11,x,x
SMILES,pAkt inh,TSHR antag,GRP78 ERSR act,LDHA block,RGS4 inhibitor,TCR act
N=c1nc(-c2ccccc2)n(-c2ccccc2)s1,x,x,3%,-71*,u,x
O=C(/C=C/c1ccccc1)CC(O)(c1ccccc1)C(F)(F)C(F)F (stereo not given),i,-14,11µM*,-6,-21%,-1%
COc1cc(O)oc1C=Nc1ccc(Cl)cc1,-119%*,3,-2%,6,-15%,-3%
O=C(c1cccnc1)N1CCN(Cc2ccccc2Br)CC1,i,4,-5%,-31*,17%,-6%
CCN(CC)c1ccc(C(=O)Nc2cccc(F)c2)cc1,-115%*,-14,-6%,3,50%,6%
CCCN1CCC(NC(=O)Nc2cc(Cl)ccc2OC)CC1,i,-8,-3%,-7,-5%,-4%
CCN(Cc1ccco1)C(=O)c1cc2cc(C)ccc2[nH]1,x,x,x,33,x,x
COc1ccccc1N(CC(=O)NC1CCCCC1)C(=O)c1csnn1,i,16,-1%,-17,-4%,8%[46.1 µM]
O=C(O)c1cc(-c2ccccc2)nc2ccc(F)cc12,x,x,x,2,x,x
CCCn1c(CN(C)Cc2ccccc2)nc2c1c(=O)n(C)c(=O)n2C,i,-21,-6%,-2,-18%[56.9 µM],-1%[46.1 µM]
Cc1c(O)cc2c(c1O)C(=O)CC(c1ccccc1)O2 (stereo not given),i,-8,28µM*,5,-18%,1%
CSc1nc(-c2ccc(Cl)cc2)nn1S(=O)(=O)c1ccccc1,-115%*,-1,-1%,0,8%,0%[46.1 µM]
CN1CC[n+]2cnc3ccccc3c21,i,19,-5%,-33*,-15%,-2%
Oc1cccc(C2c3[nH]c4ccccc4c3CCN2Cc2ccc3c(c2)CCO3)c1 (stereo not given),i,-7,-14%,-7,-11%,1%
N#CC(C#N)=C1C=CC=CN1/C(=C\c1ccco1)C(=O)c1ccc(Cl)cc1,i,-84*,-15%,-2,-37%,6%[46.1 µM]
CCOc1cc(CNc2ccccc2)cc(Br)c1OCc1ccc(F)cc1,i,-8,-5%,5,-37%,-2%
Cc1[nH]c2ccccc2c1C(c1ccccc1I)c1c(C)[nH]c2ccccc12,x,x,x,12,x,x
Nc1cccc(-c2cc3ccccn3c2)c1,x,x,x,-4,x,x
CC(C)N1CCc2c(C#N)c(NCc3ccco3)n3cnnc3c2C1,x,x,x,8,x,x
O=C(COc1ccc(Cl)cc1Cl)Nc1ccc2c(c1)CCN2C(=O)c1cccnc1,x,x,x,2,x,x
Cn1c(Oc2ccc(F)cc2)c(C#N)c(=O)n(C)c1=O,x,x,x,-15,x,x
Cc1ccc2[nH]c(C(=O)NCc3ccccc3)cc2c1,x,x,x,0,x,x
COc1ccc(S(=O)(=O)N2CCN(CC3CC=CCC3)CC2)cc1 (stereo not given),i,3,-1%,-15,-13%,0%
COc1cc(OC)cc(C(=O)Nc2cc(NC(=O)c3ccco3)ccc2OC)c1,i,-4,-5%,2,-25%,3%
Cc1cc(=O)oc2c(O)c(O)ccc12,i,x,28µM*,15,-37%,-5%
